According to PubChem BioAssay AID1159580 (chemical genetic matrix, 2015):
The whole screen tested about 5,500 compounds, of which about 2,000 (36%) were called active. About 18% were inconclusive and are not listed. Cut-off read from the data, not from the text of the source: active = normalized growth mostly below about 0.91 (no sharp cut-off); inconclusive = no clear call, values can overlap the other calls; inactive = mostly above about 0.92. The list shows a part of the results.

Test: chemical genetic growth profiling, strain panel (AID 1159580);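 note: tested at 20 µM; growth read once vehicle control cultures reached saturation at 30 °C; 1 = growth at the plate median or of vehicle wells; lower values mean less growth of the strain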
Settings: S. cerevisiae deletion strains, growth OD

Measured: normalized growth

O=c1ccc2ccc(O)cc2o1
inactive: locus YAL021C, strain ccr4, hits give low values 1.05 | locus YAL026C, strain drs2, hits give low values 0.984 | locus YAL030W, strain snc1, hits give low values 0.999 | locus YBL061C, strain skt5, hits give low values 0.991 | locus YBR009C, strain hhf1, hits give low values 1.01 | locus YBR023C, strain chs3, hits give low values 1.01 | locus YBR171W, strain sec66, hits give low values 0.987 | locus YBR231C, strain swc5, hits give low values 0.976 | locus YBR279W, strain paf1, hits give low values 1.01 | locus YCL011C, strain gbp2, hits give low values 1.01 | locus YCL016C, strain dcc1, hits give low values 1.02 | locus YCL069W, strain vba3, hits give low values 0.996 | locus YCR088W, strain abp1, hits give low values 0.996 | locus YDL005C, strain med2, hits give low values 0.981 | locus YDL040C, strain nat1, hits give low values 0.988 | locus YDR001C, strain nth1, hits give low values 0.988 | locus YDR069C, strain doa4, hits give low values 0.993 | locus YDR137W, strain rgp1, hits give low values 1.02 | locus YDR159W, strain sac3, hits give low values 0.972 | locus YDR195W, strain ref2 0.942 | locus YDR297W, strain sur2, hits give low values 0.986 | locus YDR334W, strain swr1, hits give low values 0.985 | locus YDR335W, strain msn5, hits give low values 1 | locus YDR392W, strain spt3, hits give low values 0.96 | locus YEL003W, strain gim4, hits give low values 0.988 | locus YEL037C, strain rad23, hits give low values 0.985 | locus YEL061C, strain CIN8 (second series), hits give low values 0.989 | locus YER015W, strain faa2, hits give low values 1.01 | locus YER016W, strain bim1, hits give low values 0.996 | locus YER111C, strain swi4, hits give low values 0.981 | locus YER155C, strain BEM2 (second series), hits give low values 0.986 | locus YFR010W, strain ubp6, hits give low values 0.976 | locus YGL167C, strain pmr1, hits give low values 0.99 | locus YGL173C, strain kem1, hits give low values 0.988 | locus YGL227W, strain vid30, hits give low values 0.983 | locus YGL240W, strain doc1, hits give low values 0.976 | locus YGL253W, strain hxk2, hits give low values 0.972 | locus YHR013C, strain ard1, hits give low values 0.997 | locus YHR027C, strain rpn1, hits give low values 0.981 | locus YHR142W, strain chs7, hits give low values 1.01 | locus YJL092W, strain hpr5, hits give low values 0.994 | locus YJL095W, strain BCK1 (second series), hits give low values 1 | locus YJL115W, strain asf1, hits give low values 0.985 | locus YJL129C, strain trk1, hits give low values 0.972 | locus YJL154C, strain vps35, hits give low values 0.988 | locus YJL164C, strain tpk1, hits give low values 1.01 | locus YJL166W, strain qcr8, hits give low values 1 | locus YKL160W, strain elf1, hits give low values 1.01 | locus YKR026C, strain gcn3, hits give low values 0.991 | locus YKR091W, strain srl3, hits give low values 0.992 | locus YLL001W, strain dnm1, hits give low values 1.01 | locus YLL026W, hits give low values 1 | locus YLL041C, strain sdh2, hits give low values 0.992 | locus YLR027C, strain aat2, hits give low values 1.01 | locus YLR221C, strain rsa3, hits give low values 0.98 | locus YLR258W, strain gsy2, hits give low values 1.03 | locus YLR262C, strain YPT6 (second series), hits give low values 1.01 | locus YLR320W, strain mms22, hits give low values 0.975 | locus YLR342W, strain FKS1, hits give low values 1 | locus YLR357W, strain rsc2, hits give low values 0.996 | locus YLR370C, strain arc18, hits give low values 1 | locus YLR384C, strain iki3, hits give low values 0.988 | locus YML120C, strain ndi1, hits give low values 1.01 | locus YMR058W, strain fet3, hits give low values 0.99 | locus YMR125W, strain sto1, hits give low values 1.01 | locus YMR129W, hits give low values 0.993 | locus YMR205C, strain PFK2, hits give low values 1.02 | locus YMR231W, strain pep5, hits give low values 0.982 | locus YNL071W, strain lat1, hits give low values 1 | locus YNL209W, strain ssb2, hits give low values 1.01 | locus YNL248C, strain rpa49, hits give low values 0.999 | locus YNL322C, strain KRE1 (second series), hits give low values 0.996 | locus YNR049C, strain mso1, hits give low values 0.979 | locus YOR001W, strain rrp6, hits give low values 0.931 | locus YOR070C, strain gyp1, hits give low values 0.999 | locus YOR080W, strain dia2, hits give low values 0.992 | locus YOR083W, strain WHI5, hits give low values 1.03 | locus YOR106W, strain vam3, hits give low values 1.03 | locus YOR265W, strain rbl2, hits give low values 0.994 | locus YOR270C, strain vph1, hits give low values 0.985 | locus YOR290C, strain snf2, hits give low values 1 | locus YPL051W, strain arl3, hits give low values 0.997 | locus YPL078C, strain atp4, hits give low values 1.01 | locus YPL106C, strain sse1, hits give low values 1.03 | locus YPL240C, strain hsp82, hits give low values 0.998
